Screening results: PubChem, National Center for Advancing Translational Sciences (NCATS)
Coupling enz: counter-screen for Giardia aldolase inhibitors: coupling enzyme system | activity change, negative = inhibition, % at 58.2 µM, hits read low | coupling enzyme system counterscreen, AmpLite Red fluorescence | actives 0.67% (n = 290,000) | AID 2472; in the data active = activity change below about -30%
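Counterscreen lacking aldolase: glyceraldehyde-3-phosphate coupling-enzyme reagent preincubated 10 min at RT with compound (at 57.5 uM final), then substrate/coupling system with AmpLite Red added; fluorescence read at 525/598 nm after 20 min RT.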
Sfp PPTase inh: blocks B. subtilis Sfp PPTase activity | Q9F4F7 | Biochemical Sfp PPTase activity, qHTS | Potency, µM, inactives show largest response in the series, negative = inhibition, usual class: inhibitors | actives 3.5% (n = 310,000);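 also: the enzyme is Sfp with the accession as filed and its product quenches rhodamine fluorescence; potency is read from the fitted curve at half-maximal effect; 0% = enzyme reaction without inhibitor and -100% = no enzyme wells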
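Fluorescence-quenching assay: 15 nM Sfp-PPTase preincubated 15 min at room temperature with compound, then 5 uM rhodamine-CoA and 12.5 uM BHQ-2-labelled YbbR peptide added. Fluorescence (ex 525/em 598 nm) read at start and after 30 min; difference gives rate.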
Giardia killer: Giardia lamblia killing; Giardia lamblia trophozoite viability; activity change, % at 7.66 µM, hits read low; actives 0.15% (n = 340,000); in the data active = activity change below about -80%; inconclusive = between about -30% and that limit;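 also: parasites exposed to compound for two days anaerobically before the ATP read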
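Luminescence from cellular ATP indicates surviving trophozoites (100 cells/well) following 48 hrs anaerobic compound treatment at 37 deg C; signal develops 15-30 min at room temperature.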
ELG1 DNA repair: blocks ELG1-dependent DNA repair in HEK293T cells. HEK293T ELG1-luciferase reporter, luminescence, 16 h; DNA damage induced by 5-fluorouridine. Potency, µM (titrated, usually from 46.1 µM), inactives show at the top dose activity change, negative = inhibition, actives largely listed as inhibitors. actives 2.3% (n = 330,000); also: potency is read from the fitted curve at half-maximal effect; nearly all actives have a fitted effect of over 55% in size
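5-Fluorouridine DNA damage + compound/DMSO, 2,000 cells/well, 16 h, 37 °C/5% CO2. ONE-Glo, 30 min RT, luminescence. Readout = decrease in reporter signal.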
Starred values were filed as active, the others as inactive; ? = inconclusive; . = no result given; ! = not active in a repeat. Hits are enriched below; roughly 5.5% of the tested compounds scored in any of these assays. Unless noted, calls follow the shape of the dose curve; as a rule, active = well fitted curve in the direction sought with a large enough effect; inconclusive = small, poorly fitted or top-dose-only effect, or another doubt; inactive = no such curve, though single readings can be large; an effect the other way counts as inactive or inconclusive. Unless noted, % is scaled to controls: 0 for no effect and ±100 for the full control effect.

SMILES	Coupling enz	Sfp PPTase inh	Giardia killer	ELG1 DNA repair
Cc1ccc(S(=O)(=O)N2CCN(C(=O)CCC(=O)NCc3cccc(C(F)(F)F)c3)CC2)cc1	.	.	-20	6%
COc1cc(O)c(C(C)=O)c(OC)c1	-1	-11%	19	.
Cc1cc(N2CCN(C)CC2)nc(-c2ccccc2O)n1	1	-5%	-15	-26%
Cn1cc(S(=O)(=O)NC[C@H]2O[C@@H](n3ccc(=O)[nH]c3=O)[C@H](O)[C@@H]2O)cn1	.	.	-22	.
COc1cc2nc(N(CCCN(C)C)C(=O)c3ccc(C(=O)c4ccccc4)cc3)sc2cc1OC	.	.	-4	?
CC1CCc2c(sc(NC(=O)/C=C/c3cccs3)c2C(=O)O)C1 (stereo not given)	1	16%	1	5%
CC(Nc1cc(N2CCN(S(=O)(=O)N(C)C)CC2)ccc1[N+](=O)[O-])c1ccccc1 (stereo not given)	-34*	3%	-21	-19%
CSc1ccccc1NC(=O)Cn1nc([N+](=O)[O-])cc1C	-1	56µM*	1	9%
Cc1ccccc1OCC(=O)NC(=S)Nc1ccccc1N1CCN(S(C)(=O)=O)CC1	.	16%	-2	-18%
COc1ccccc1-c1cnnc(N/N=C/c2ccc(-c3cccc(Br)c3)o2)n1	2	8%	-7	8.2µM*
CCOC(=O)c1c(-c2ccc(C)o2)csc1NC(=O)CN1CCN(CC)CC1	0	-16%	-2	-9%
CCCCC1=CC2=C(c3ccco3)C(=O)C(C)(OC(=O)c3ccc(OC)cc3)C(=O)C2=CN1CCc1ccccn1 (stereo not given)	-5	56µM*!	?	-12%
c1ccc(-c2ccc(OCCN3CCCC3)cc2)cc1	0	-17%	.	.
CCc1ccccc1NC(=O)c1cccc(NC(=O)/C=C/c2ccco2)c1	-4	20µM*	-15	?
CC1(C)C2CCC(C2)C1(C)NC(=O)CNCc1cccs1 (stereo not given)	2	89µM*	-19	8%
CCOc1ccccc1N=C1SCC(C)N1C(=O)C1CCN(c2ncnc3sc(C)c(C)c23)CC1 (stereo not given)	.	.	-6	.
COc1cc(/C=C2\CCn3c2nc2cc(C(=O)O)ccc2c3=O)ccc1OC(F)F	-7	7%	5	11%
O=C(CSc1ccc2ccccc2c1)N1CCN(c2ccc(O)cc2)CC1	-2	50µM*	9	?
COc1cc2sc(-c3ccc(S(C)(=O)=O)cc3)c(C(=O)NCc3ccc(C)o3)c2cc1OC	.	.	8	18µM*
OCCNc1cc(-n2nc(-c3ccccc3)cc2-c2ccccc2)ncn1	0	-2%	9	16µM*
CCN(C(=O)C1CCCN(c2ncnc3c2nc2n3CCCCC2)C1)c1cccc(Cl)c1 (stereo not given)	1	-7%	11	21µM*
N=c1n(CCN2CCCCC2)c2ccccc2n1CC(=O)c1ccc(Cl)c(Cl)c1	-26	35µM*	11	?
CC1CCCN(C2=C(NS(=O)(=O)c3ccc(Cl)cc3)C(=O)c3ccccc3C2=O)C1 (stereo not given)	-40*	-13%	26	-8%
CC(=O)OC1CC2C(C)(C)C(=O)C=C[C@]2(C)C2CC[C@@]3(C)C(c4ccoc4)OC(=O)C4O[C@@]43[C@]12C (stereo not given in full)	-2	-9%	.	.
CC(C)(C)CC(C)(C)NC(=S)Nc1ccc2nc(-c3ccccn3)c(-c3ccccn3)nc2c1	-56*	-101%	3	?
SMILES	Coupling enz	Sfp PPTase inh	Giardia killer	ELG1 DNA repair
CC1(OC(=O)C2CCCC2)C(=O)C=C2C=C(c3ccsc3)N(C3CCCC3)C=C2C1=O (stereo not given)	-32*!	-4%	-22	-23%
Cc1ccccc1C(=O)NCCc1nnc(SCC(=O)Nc2nc(-c3ccccc3)cs2)n1C	-2	7%	4	?
COc1ccc2c(c1)sc1nc(-c3ccccc3)cn12	-19	50µM*	-91*	?
CCCCn1c(N)c(N(CCOC)C(=O)COC(=O)COc2cc(C)c(Cl)cc2C(C)C)c(=O)[nH]c1=O	.	.	-9	13%
S=c1[nH]nc(CCc2nc3ccccc3[nH]2)n1-c1ccccc1	2	?	39	-3%
Nc1c(C(=O)NC2CCCC2)sc2nc(-c3cccs3)ccc12	3	45µM*	-7	?
CCOC(=O)C1=C(C)N(c2ccccc2)C(=O)/C1=C\c1cccs1	-2	15%	-17	-24%
O=C(CCN1CCOCC1)c1ccc2c(c1)OCCO2	-3	-15%	-1	1%
CCn1c(/C=C/c2ccc(O)cc2)nc2ccccc2c1=O	5	-6%	1	?
c1ccc(COC[C@@H]2CO2)cc1	-2	-3%	.	.
Cc1ccc2nc(N/N=C\c3ccc([N+](=O)[O-])o3)nc(-c3ccccc3)c2c1	5	-1%	-99*	21µM*
CCCc1nn(-c2ccccc2)c2c1C(c1cccs1)C(C#N)=C(N)O2 (stereo not given)	-1	3%	-3	?
Cc1ccc(S(=O)(=O)c2nc(-c3ccc(F)cc3)oc2N2CCOCC2)cc1	0	-10%	11	17%
COc1ccc(C)cc1NC(=O)C1CCN(S(=O)(=O)c2cccc3cccnc23)CC1	-3	-6%	-20	23µM*
CC1=C(/C=C/C(C)=C/C=C/C(C)=C/C(=O)O)C(C)(C)CCC1O (stereo not given)	.	5%	.	.
COCCN(C(=O)COC(=O)/C=C/c1ccc(OC)c(OC)c1)c1c(N)n(Cc2ccccc2)c(=O)[nH]c1=O	.	.	-12	1%
CCOC(=O)c1c(-c2ccc(OCC)cc2)csc1NC(=O)CCN1C(=O)c2ccccc2C1=O	-1	-3%	.	12µM*
CCOc1cccc(C(=O)NC(=S)Nc2cccnc2)c1	0	45µM*	-18	?
CCOC(=O)c1ccc2c(c1)[nH]c(=S)n2CC	-3	10%	4	?
Cc1ccc(CN=Cc2[nH]c3ccc(Br)c(Cl)c3c2O)cc1	-40*	?	8	1%
COc1ccc(N2CCN(C(=O)COC(=O)CNC(=O)c3ccc(C)cc3)CC2)cc1	.	.	5	10%
CC1CCCN(C(=O)CCNC(=O)Cn2cnc3ccccc3c2=O)C1 (stereo not given)	1	12%	-8	1%
CC(=O)N[C@@H](CSC/C=C(\C)CCC=C(C)C)C(=O)O	2	45µM*!	.	.
COc1c(OC)c(O)c2c(=O)cc(-c3c(O)cccc3O)oc2c1OC	-14	20µM*	-16	?
COc1ccc(C(=O)OC(C)C(=O)Nc2cc(C(F)(F)F)ccc2Cl)c(OC)c1OC (stereo not given)	1	3%	-1	21µM*
COc1cc(C(=O)N[C@H](C(=O)OCC(=O)NC2CCCCCC2)C(C)C)cc(OC)c1OC	.	.	-3	?
Cc1oc(C)c2c(=O)ccc3c(c12)OC(N)=C(C#N)C3c1ccccc1 (stereo not given)	-2	-35%	0	-12%
Cc1c(O)ccc2c1OCO2	-13	7%	.	.
CCN(CC)S(=O)(=O)c1ccc(/C=C/C(=O)Nc2ccc(N3CCOCC3)cc2)cc1	0	9%	18	5.2µM*
COc1ccc(OC)c(/C=N/c2oc(-c3ccco3)c(-c3ccco3)c2C#N)c1	-44*	25µM*	0	4%
